Records with an inconclusive call do not appear. Calls of active or inactive are those of the source. Calls come from the whole dose curve; as a rule, active = well fitted inhibition curve with a large enough effect; inconclusive = small, poorly fitted or top-dose-only effect; inactive = flat fitted curve, though single readings scatter.
How the values were obtained:
Assay in all cases: qHTS profiling for inhibitors of Plasmodium falciparum proliferation (AID 504749); note: nearly all actives have a fitted effect of over 60% in size
Details in all cases: P. falciparum in erythrocytes, SYBR Green DNA, 72 h; series mostly up to 12.8 µM
[1] = tested on: CP266
How it was run: (§1)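 P. falciparum-infected erythrocytes (0.3% parasitemia, 2.5% hematocrit final) were exposed to compounds for 72 h at 37 C in 5% CO2, then lysed with SYBR Green buffer overnight at room temperature; parasite DNA fluorescence was normalized to artemisinin and DMSO controls.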

[2] = tested on: CP268
How it was run: as §1

[3] = tested on: CP269
How it was run: as §1

[4] = tested on: CP286
How it was run: as §1

[5] = tested on: CP291
How it was run: as §1

[6] = tested on: CP297
How it was run: as §1

[7] = tested on: CP305
How it was run: as §1

[8] = tested on: CP315
How it was run: as §1

[9] = tested on: CP325
How it was run: as §1

[10] = tested on: CP329
How it was run: as §1

[11] = tested on: CP335
How it was run: as §1

[12] = tested on: DFO2036
How it was run: as §1

[13] = tested on: DIV17
How it was run: as §1

[14] = tested on: DIV30
How it was run: as §1

[15] = tested on: Dd2
How it was run: as §1

[16] = tested on: ECU
How it was run: as §1

[17] = tested on: FAB9
How it was run: as §1

[18] = tested on: GB4
How it was run: as §1

[19] = tested on: HB3
How it was run: as §1

[20] = tested on: ICS
How it was run: as §1

[21] = tested on: JCK
How it was run: as §1

[22] = tested on: N140
How it was run: as §1

[23] = tested on: P93_24
How it was run: as §1

[24] = tested on: P94_40
How it was run: as §1

[25] = tested on: PAD
How it was run: as §1

[26] = tested on: PC15
How it was run: as §1

[27] = tested on: PC26
How it was run: as §1

[28] = tested on: PC49
How it was run: as §1

[29] = tested on: SC27B
How it was run: as §1

[30] = tested on: TAB109
How it was run: as §1

[31] = tested on: TAB113
How it was run: as §1

[32] = tested on: TAB165
How it was run: as §1

[33] = tested on: W2
How it was run: as §1

Measured: Potency

Nc1nc(NC2CC2)c2ncn([C@H]3C=C[C@@H](CO)C3)c2n1
inactive: [1] | [2] | [3] | [4] | [5] | [6] | [7] | [8] | [9] | [10] | [11] | [12] | [13] | [14] | [15] | [16] | [17] | [18] | [19] | [20] | [21] | [22] | [23] | [24] | [25] | [26] | [27] | [28] | [29] | [30] | [31] | [32] | [33]

— PubChem BioAssay (NCATS)
